# Results: PubChem BioAssay AID598 (SRMLSC, 2007)
# Hit rate of the full screen: of about 85,000 compounds, about 5,100 (6%) were called active. The list comes from a sample in which actives are over-represented; it also holds similar structures and randomly drawn compounds. Unmarked numbers belong to inactive results.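 The calls were made as follows: active = viability at or below 40%; inactive = viability above 40%.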
# Assay: H69AR cell viability reduction – human, 86K library, primary screen (AID 598);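 also: multidrug resistant small cell line overexpressing MRP-1 efflux transporter; 100% = mean luminescence of untreated control wells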
# Settings: H69AR lung tumor viability, ATP luminescence, 72 h; at 10 µM; hits give low values
row,SMILES,viability
1,c1cc2c(cc1CCNC1CCCCCC1)OCO2,73.7%
2,COc1ccc(-c2nc(CS(=O)CC(=O)N3CCC4(CC3)OCCO4)c(C)o2)cc1 (stereo not given),92.7%
3,CCCCn1c(O)c(C(CC)=NCc2ccco2)c(=O)[nH]c1=O,76.8%
4,CN(C)C(=O)NC(O)C(Cl)(Cl)Cl (stereo not given),103%
5,CC(=O)c1c(O)n(C2CCCCCC2)c(=O)[nH]c1=O,88.7%
6,CC(=O)c1c(C)n(C(C)C)c2ccc(O)cc12,98.6%
7,COc1ccc(CCn2c(O)c(C=NCCCn3ccnc3)c(=O)[nH]c2=O)cc1OC,87.2%
8,O=C(CCCn1c(=O)[nH]c2cc(Cl)ccc2c1=O)N1CCC2(CC1)OCCO2,82.2%
9,CCCCCn1c(=O)c(C(=O)NCc2ccccn2)c(O)c2ccccc21,20.3% (active)
10,CCOC(=O)c1c(N)n(Cc2ccccc2)c2nc3ccccc3nc12,74.2%
11,CCC(=NCc1ccco1)c1c(O)n(Cc2ccccc2)c(=O)[nH]c1=O,71.1%
12,COc1ccc(CN2CCN(c3ccccc3F)CC2)c(OC)c1,78.7%
13,Cn1c(O)c(C=NCCN2CCNCC2)c(=O)n(C)c1=O,93.2%
14,CCOC(=O)c1c(N)n(CCN2CCOCC2)c2nc3ccccc3nc12,92.9%
15,COc1cc(Cn2c(N)c(C(=O)NCc3ccco3)c3nc4ccccc4nc32)cc(OC)c1OC,9.48% (active)
16,Cc1ccc(Cn2c(C)c3cnn(CC(=O)N4CCC5(CC4)OCCO5)c(=O)c3c2C)cc1,37.9% (active)
17,CCOc1ccc(CN(CCCl)CCCl)cc1C(=O)OC,54.1%
18,CCN(N=Nc1nonc1OC)c1nonc1OC,95.7%
19,Cc1ccc(N(C)C(=O)Oc2cccc3ccc(C)nc23)cc1,90%
20,CCC(=NCCc1ccccc1)c1c(O)n(C2CCCCC2)c(=O)[nH]c1=O,25.3% (active)
